Source: PubChem BioAssay AID588689 (Southern Research Specialized Biocontainment Screening …, 2011)
In all, about 340,000 compounds went through this assay and about 1,000 (0.29%) were called active. Cut-off read from the data, not from the text of the source: inconclusive = inhibition above about 29% without an active follow-up result; inactive = below that. Only a sample is shown. Potency and affinity values are given separately.

Target: Genome polyprotein (Dengue virus type 2 (strain 16681-PDK53)) (UniProt P29991)
Experiment: flavivirus cap methylation enzyme inhibition – biochemical, confirmation dose response, primary screen (AID 588689)
Details: Dengue-2 NS5 methyltransferase capping enzyme assay, at 25 µM, stronger effect = higher value
[1] = measured here: pilot screen replicate inhibition

Row | Structure (SMILES) | inhibition | inhibition [1] [%]
1 | O=C(N/N=C/c1cc(Br)c(Br)o1)c1cc2ccccc2o1 | -5.43% (inactive) | –
2 | O=C1CCC[C@@H]2C[C@@]3(C[C@@H]4CCN1[C@H]24)Nc1cc(Cl)ccc1NC3=NCc1ccccc1 | -11.9% (inactive) | –
3 | O=C(NCCCc1ccccc1)c1cccc(NC(=O)C2CCCCC2)c1 | -8.46% (inactive) | –
4 | COc1ccc(C2=NN(C(=O)c3ccc(Cl)c([N+](=O)[O-])c3)C(c3ccccc3)C2)cc1 (stereo not given) | -4.55% (inactive) | –
5 | Cc1ccc(NC(=S)NN2CCN(C)CC2)c(C)c1 | 3.57% (inactive) | –
6 | Cn1c2cc(C#N)sc2c2cnn(Cc3ccc(F)cc3)c(=O)c21 | -9.27% (inactive) | -3.06
7 | Cc1ccccc1-c1cc(C(=O)NCc2cccc(C(F)(F)F)c2)n(CC2CC(c3cccnc3)=NO2)n1 (stereo not given) | 5.79% (inactive) | –
8 | CCOc1ccccc1C=NNc1ccc([N+](=O)[O-])cn1 | -10.8% (inactive) | –
9 | Cc1ccc(-c2cc(C(=O)N3CCC(C)CC3)c3ccccc3n2)cc1 | -0.67% (inactive) | –
10 | COc1nnc(-c2ccccc2)s1 | -4.6% (inactive) | –
11 | O=C(O)C1=CC[C@@H](c2ccc(Cl)cc2)N(S(=O)(=O)c2ccc(Cl)cc2)[C@H]1c1ccccc1 | 15.7% (inactive) | –
12 | Cc1ccc(S(=O)(=O)N2[C@@H](c3ccc(Br)cc3)C(C(=O)O)=CC[C@H]2c2ccc(Cl)cc2)cc1 | 26.7% (inactive) | –
13 | CCCCC1CCC(C(=O)NCC(c2ccco2)N2CCOCC2)CC1 (stereo not given) | -3.1% (inactive) | –
14 | CCCCn1c(=O)c(-c2ccccc2)c(O)c2ccccc21 | -4.09% (inactive) | –
15 | CCn1c(=O)c(-c2ccccc2)c(O)c2ccccc21 | 0% (inactive) | –
16 | CCCCCn1c(=O)c(C(=O)OCC)c(O)c2ccccc21 | -0.68% (inactive) | –
17 | CCCCn1c(=O)c(C(=O)OCC)c(O)c2ccccc21 | 3.24% (inactive) | –
18 | O=C1C(=Cc2ccncc2)CCCc2ccccc21 | -20.6% (inactive) | –
19 | O=C(NC(=S)N1CCCCCC1)c1cccc([N+](=O)[O-])c1 | -2.29% (inactive) | –

Row | Structure (SMILES) | inhibition | inhibition [1] [%]
20 | O=C(Cn1cc(C(F)(F)F)ccc1=O)NCCc1ccc(Cl)cc1Cl | -0.73% (inactive) | –
21 | O=C(/C=C/c1ccccc1)C1C(=O)c2ccccc2C1=O | -1.46% (inactive) | –
22 | Cc1ccc(/C=C/C(=O)C2C(=O)c3ccccc3C2=O)cc1 | 13.3% (inactive) | –
23 | Cc1ccc(C)c(N2CCN(C(=O)C3CCCN(S(=O)(=O)c4c(C)noc4C)C3)CC2)c1 (stereo not given) | -2.75% (inactive) | –
24 | O=C(NCCC1=CCCCC1)c1ccc(Cl)c([N+](=O)[O-])c1 | 0% (inactive) | –
25 | O=C(O)c1ccc(NCCC2=CCCCC2)c([N+](=O)[O-])c1 | 5.44% (inactive) | –
26 | Nc1c(C(=O)N/N=C/c2ccccc2)cnn1-c1ccccc1 | 1.53% (inactive) | –
27 | O=C(O)c1ccc(NS(=O)(=O)c2ccc3c(c2)OCCCO3)cc1 | -0.76% (inactive) | –
28 | COc1ccc(C(=O)N/N=C(\C)c2ccc3c(c2)C2C=CCC2C(c2ccccc2)N3)cc1 (stereo not given) | 2.59% (inactive) | –
29 | COc1cccc(NS(=O)(=O)c2ccc3c(c2)NC(=O)CC(=O)N3)c1 | -10.6% (inactive) | –
30 | COC(=O)c1ccc(C2Nc3ccc(/C(C)=N/NC(=O)C(OC)c4ccccc4)cc3C3C=CCC32)cc1 (stereo not given) | -4.05% (inactive) | –
31 | COc1ccc(NS(=O)(=O)c2ccc(NS(=O)(=O)c3cccc(C(=O)O)c3)cc2)cc1 | 0% (inactive) | –
32 | COc1cccc(NS(=O)(=O)c2ccc3c(c2)CC(=O)N3)c1 | -6.98% (inactive) | –
33 | O=C(O)c1ccc2c(c1)C1C=CCC1C(c1cc3c(cc1Br)OCO3)N2 (stereo not given) | 6.19% (inactive) | –
34 | CC(=O)c1ccc2c(c1)C1C=CCC1C(c1ccc(S(=O)(=O)N3CCOCC3)cc1)N2 (stereo not given) | 11.6% (inactive) | –
35 | COc1ccc(CN2C3CCCC2CC(NC(=O)Nc2ccccc2)C3)cc1 (stereo not given) | -8.9% (inactive) | –
36 | CCN(CC(=O)Nc1ccc2c(c1)OCCO2)S(=O)(=O)c1ccc(F)cc1 | -12.2% (inactive) | –
37 | CCN(CC)S(=O)(=O)c1ccc(C(=O)NCCOC(=O)c2ccc(F)cc2F)cc1 | 8.01% (inactive) | –
38 | COc1ccccc1NS(=O)(=O)c1ccc2c(c1)OCCO2 | -2.93% (inactive) | –

Row | Structure (SMILES) | inhibition | inhibition [1] [%]
39 | Cc1ccc(S(=O)(=O)N2CCCCC2)cc1C(=O)NCc1ccc(S(N)(=O)=O)cc1 | 4.65% (inactive) | –
40 | COc1ccc(/C(O)=C2\C(=O)C(=O)N(CC3CCCO3)C2c2cc(OC)ccc2OC)cc1 (stereo not given) | -3.45% (inactive) | –
41 | O=C(NCCC1=CCCCC1)c1cnc2n(c1=O)CCS2 | 3.21% (inactive) | –
42 | COc1ccccc1C(=O)NC(=O)COC(=O)Cc1n[nH]c(=O)c2ccccc12 | 3.6% (inactive) | –
43 | COc1ccc(NS(=O)(=O)c2cc([N+](=O)[O-])ccc2N/N=C\c2c(C)[nH]c3ccccc23)cc1 | -20.6% (inactive) | –
44 | COc1ccc(S(=O)(=O)NCc2ccccn2)cc1Br | 2.64% (inactive) | 3.33
45 | N#CC1=C(Nc2ccccc2Cl)SC(c2ccccc2O)NC1=O (stereo not given) | -11.1% (inactive) | –
46 | CSC1=C(C#N)C(=O)NC(c2ccc(Cl)cc2)S1 (stereo not given) | -3.83% (inactive) | –
47 | Cc1cc(N2C(=O)C=CC2=O)c([N+](=O)[O-])cc1C | -13.6% (inactive) | –
48 | Cc1c([N+](=O)[O-])cc(N2C(=O)C=CC2=O)cc1[N+](=O)[O-] | 8.16% (inactive) | –
49 | COc1ccc(-c2ccc(NS(=O)(=O)c3ccc([N+](=O)[O-])cc3)cc2)nn1 | 5.43% (inactive) | –
50 | COc1ccc(-n2nc(C(=O)NCC(=O)NCC3CCCO3)c3ccccc3c2=O)cc1 (stereo not given) | -4.8% (inactive) | -2.44
51 | Cc1ccc(C2(C(F)(F)F)NC(=O)N3N=C4CCCCCN4C3=C2C#N)cc1 (stereo not given) | 7.4% (inactive) | –
52 | CCOc1ccc(/C=C2/SC(=S)N(CCC(=O)Nc3ccc(C(=O)O)cc3)C2=O)cc1 | -7.39% (inactive) | –
53 | CCc1ccc(/C=C2\SC(=S)N(CCCC(=O)Nc3ccc(C(=O)O)cc3)C2=O)cc1 | 17.8% (inactive) | –
54 | COc1ccc(/C=C2\SC(=S)N(CCCC(=O)Nc3ccccc3C(=O)O)C2=O)cc1OC | -34.8% (inactive) | –
55 | Cc1ccc(/C=C2\SC(=S)N(CCCC(=O)Nc3ccccc3C(=O)O)C2=O)cc1 | 15.4% (inactive) | –
56 | COc1ccc(/C=C2\SC(=S)N(CCC(=O)Nc3ccccc3C(=O)O)C2=O)cc1 | -2.62% (inactive) | –
57 | COc1ccc(/C=C2/SC(=S)N(CCCC(=O)Nc3ccccc3C(=O)O)C2=O)cc1 | 12.5% (inactive) | –
